These results are taken from PubChem BioAssay (NCATS).

Assay [1] can be described thus: Cell Viability - LYMP2-023 (AID 975).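 Note: cellular ATP measured by luciferase luminescence as viability proxy; series mostly up to about 92 µM; cells exposed to compound for 24 hours at 37 °C; plate controls were DMSO only for no effect and 92 µM tetraoctylammonium bromide control for full effect; nearly all actives have a fitted effect of over 55% in size.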 A digest of the protocol:
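Concentration-dependent drop in intracellular ATP measures acute cytotoxicity in a human lymphoblastoid line treated for 24 hours in complete culture medium. AC50 values are taken from Hill-equation fits of qHTS data.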

A short description of assay [2]: Cell Viability - LYMP2-025 (AID 976).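 Note: series mostly up to about 92 µM; cells exposed to compound for 24 h at 37 °C; plate controls were DMSO only for no effect and tetraoctylammonium bromide control for full effect.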 In short, it runs like this:
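In qHTS format, LYMP2-025 lymphoblastoid cells in complete culture medium received compound for 24 hr; ATP-based CellTiter-Glo signal gave viability, with AC50 derived by Hill equation.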

Assay [3] can be described thus: Cell Viability - LYMP2-002 (AID 977).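 Note: series mostly up to about 92 µM; compound exposure lasted 24 h at 37 °C; plate controls were DMSO only for no effect and 92 µM tetraoctylammonium bromide for full effect.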 A digest of the protocol: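 Cytotoxicity is scored as concentration-dependent loss of cellular ATP in a human lymphoblastoid line after 24 hr compound treatment at 37 C. AC50 is obtained by modelling concentration-response data with the Hill equation.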
A short description of assay [4]: Cell Viability - LYMP2-006 (AID 978).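 Note: series mostly up to about 92 µM; cells exposed to compound for 24 hours; % is set by controls: 0 for no effect and ±100 for the full control effect; nearly all actives have a fitted effect of over 60% in size.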 A digest of the protocol:
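Human lymphoblastoid cells (LYMP2-006), 2500/well in complete medium, were treated with compound for 24 hr at 37 C. Cellular ATP was read by CellTiter-Glo luminescence after 30 min, and AC50 values came from Hill-equation fits of concentration-response data.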

Assay [5] is described as follows: Cell Viability - LYMP2-007 (AID 979).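 Note: cells exposed to compound for 24 h before reading; 0% = DMSO only and the negative end = 92 µM tetraoctylammonium bromide; nearly all actives have a fitted effect of over 60% in size.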 A digest of the protocol: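 Acute toxicity is scored as a concentration-dependent fall in intracellular ATP in human lymphoblastoid cells treated 24 hr at 37 C, measured by luciferase luminescence; Hill-equation modelling yields AC50.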
A short description of assay [6]: Cell Viability - LYMP2-010 (AID 981).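 Note: cells exposed to compound for 24 hours at 37 °C; % is set by controls: 0 for no effect and ±100 for the full control effect; nearly all actives have a fitted effect of over 55% in size.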 In short, it runs like this:
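Acute toxicity is scored as a concentration-dependent loss of cellular ATP in human lymphoblastoid cells after 24 hr compound exposure in complete medium. Tetraoctylammonium bromide is the positive control.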

Assay [7] can be described thus: Cell Viability - LYMP2-012 (AID 982).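 Note: cellular ATP by luciferase luminescence where a drop means cytotoxicity; cells exposed to compound for one day before reading; 0% = DMSO only and full loss = 92 µM tetraoctylammonium bromide; nearly all actives have a fitted effect of over 55% in size.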
Assay [8] in a line: Cell Viability - LYMP2-014 (AID 983).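 Note: series mostly up to about 92 µM; cells exposed to compound for 24 h at 37 °C; plate controls were DMSO only for no effect and 92 µM tetraoctylammonium bromide for full effect; nearly all actives have a fitted effect of over 50% in size.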 In short, it runs like this: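 Decrease in intracellular ATP after 24 hr treatment at 37 C, measured by luciferase luminescence, indicated cytotoxicity. Concentration-response data were fitted with the standard Hill equation to give AC50.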
A short description of assay [9]: Cell Viability - LYMP2-018 (AID 985).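 Note: compound exposure lasted 24 hr at 37 °C; plate controls were DMSO only for no effect and tetraoctylammonium bromide at 92 µM for full effect; nearly all actives have a fitted effect of over 50% in size.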 A digest of the protocol:
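Acute cytotoxicity is scored as a concentration-dependent drop in intracellular ATP after 24 hr exposure of the lymphoblastoid line in complete culture medium, measured by luciferase luminescence. Potency is expressed as AC50 from Hill modelling.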

A short description of assay [10]: Cell Viability - LYMP2-020 (AID 986).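 Note: series mostly up to about 92 µM; cells exposed to compound for 24 h at 37 °C; plate controls were DMSO only for no effect and tetraoctylammonium bromide at 92 µM for full effect; nearly all actives have a fitted effect of over 55% in size.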 A digest of the protocol:
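Acute cytotoxicity in a human lymphoblastoid line is scored as a concentration-dependent fall in cellular ATP after 24 hr at 37 C in complete medium. The positive control is tetraoctylammonium bromide, and potency is given as Hill-fit AC50.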

Assay [11] is described as follows: Cell Viability - LYMP2-024 (AID 988).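 Note: plate controls were DMSO only for no effect and 92 µM tetraoctylammonium bromide for full effect; nearly all actives have a fitted effect of over 60% in size.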 A digest of the protocol:
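Acute toxicity is measured as concentration-dependent loss of intracellular ATP in a human lymphoblastoid line treated 24 hours at 37 C. Luciferase luminescence quantifies ATP; AC50 values come from standard Hill-equation modelling.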

Assay [12] in a line: Cell Viability - LYMP2-026 (AID 989).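 Note: cells exposed to compound for 24 h at 37 °C; % is set by controls: 0 for no effect and ±100 for the full control effect; nearly all actives have a fitted effect of over 50% in size.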 In short, it runs like this: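 Concentration-dependent loss of intracellular ATP in human lymphoblastoid cells after 24 hr at 37 C, quantified by luciferase luminescence. AC50 derived from standard Hill equation.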
A short description of assay [13]: Cell Viability - LYMP1-002 - Assay at 24 hr (AID 993). Note: % is set by controls: 0 for no effect and ±100 for the full control effect. In short, it runs like this:
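qHTS, LYMP1-002 lymphoblastoid, 24 h cpd, 37 C, CellTiter-Glo ATP luminescence; AC50 via Hill eq.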

A short description of assay [14]: Cell Viability - LYMP1-002 - Assay at 40 hr (AID 994).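 Note: 0% = DMSO only and full inhibition = 92 µM tetraoctylammonium bromide; nearly all actives have a fitted effect of over 60% in size.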 In short, it runs like this: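 Viability in the human lymphoblastoid line was measured as intracellular ATP via CellTiter-Glo after 40 hr compound exposure. Tetraoctylammonium bromide served as positive control.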
Assay [15] in a line: qHTS Assay for Identification of Small Molecule Inducers of Hypoxia Response (AID 2120; active = well fitted curve in the direction sought with a large enough effect in the signal ratio, with a control signal flat, not every such curve was filed as active; the % refers to the signal ratio; note: 0% is about no effect). In short, it runs like this:
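Induction of beta-lactamase reporter activity was measured in CellSensor HRE-bla ME-180 cells after 17 h compound treatment at 37 degrees C, using CCF4 substrate and the 460nm/530nm emission ratio to derive AC50 values.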
For orientation: qHTS replaces the single test concentration by a dilution series.

Assay [16] addresses Glucocorticoid receptor (Homo sapiens) (UniProt P04150). Put plainly: qHTS assay for small molecule antagonists of glucocorticoid receptor signaling (AID 588533; active = well fitted inhibition curve with a large enough effect in the signal ratio, with a control signal flat, not every such curve was filed as active; the % refers to the signal ratio;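 note: cells stimulated with 2 nM dexamethasone as agonist; % is set by controls: 0 for no effect and ±100 for the full control effect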). A digest of the protocol: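 Antagonist-mode qHTS: compound titrations added to GRE-bla HeLa cells, then dexamethasone 2 nM final; 18 h, 37 C. CCF4 FRET fluorescence normalized to dexamethasone and DMSO; IC50 from Hill fit.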

In assay [17] the target is Peroxisome proliferator-activated receptor delta (Homo sapiens) (UniProt Q03181). Put plainly: qHTS assay for small molecule agonists of peroxisome proliferator-activated receptor delta signaling (AID 588534; calls by dose curve;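 note: 0% = DMSO basal wells and 100% = positive control agonist at 10 µM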). In short, it runs like this:
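Reporter cells were plated and held 5 hrs at 37 C before compounds were added. After 18 hrs at 37 C, CCF4 dye was loaded for 2 hrs at RT and fluorescence measured.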

The nature of assay [18]: qHTS assay for small molecule antagonists of peroxisome proliferator-activated receptor delta signaling (AID 588535; active = well fitted inhibition curve with a large enough effect in the signal ratio, with a control signal flat, not every such curve was filed as active; the % refers to the signal ratio;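 for max response: cells co-treated with a PPAR-delta agonist as stimulator during compound exposure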). As to conditions: HEK293T PPARd-UAS-bla, beta-lactamase FRET ratio, 18 h; 460 nm channel. A digest of the protocol: (§1)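 Cell-based beta-lactamase assay in antagonist mode: 4000 HEK293T PPAR-delta-UAS-bla cells per well, 5 hr preincubation then 18 hr compound incubation at 37 C. IC50 obtained by Hill equation fitting.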

Assay [19] concerns the target Peroxisome proliferator-activated receptor delta (Homo sapiens) (UniProt Q03181). The assay is described as above. In short, it runs like this: as §1
Assay [20] deals with Vitamin D3 receptor (Homo sapiens) (UniProt P11473). Put plainly: qHTS assay for small molecule antagonists of vitamin D receptor signaling (AID 588541; calls by dose curve;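 note: receptor activated by calcitriol during compound treatment; series mostly up to about 77 µM; % is set by controls: 0 for no effect and ±100 for the full control effect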). A digest of the protocol:
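Antagonist-mode beta-lactamase reporter assay: HEK293T VDR-UAS-bla cells were exposed to titrated compound alongside 1-alpha,25-dihydroxyvitamin D3 at 3 nM final for 16 h. Values were normalized to the 50 nM agonist control and DMSO basal, with IC50 and efficacy from Hill equation fits.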

Assay [21] has the same target. Put plainly: qHTS assay for small molecule agonists of vitamin D receptor signaling (AID 588543; calls by dose curve;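 note: 0% = DMSO basal and 100% = reference agonist control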). In short, it runs like this: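 VDR-UAS-bla HEK293T cells, 2000/well, 2% charcoal-stripped FBS; compound titration 16 h at 37 C; CCF4 beta-lactamase ratio read. Normalized to 50 nM 1-alpha,25-dihydroxyvitamin D3 (100%) and DMSO; Hill fit gives EC50, efficacy.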
Assay [22] is described as follows: qHTS assay for small molecule agonists of retinoid X receptor alpha signaling (AID 588544). As to conditions: HEK293T RXRa-UAS-bla, beta-lactamase reporter, 18 h; 530 nm emission.

Inconclusive results are not listed. Active and inactive are the calls of the source. Unless noted, calls come from the whole dose curve; as a rule, active = well fitted cell-killing curve with a large enough effect; inconclusive = small, poorly fitted or top-dose-only effect; inactive = flat fitted curve, though single readings scatter.

Chain of Peroxisome proliferator-activated receptor delta (Homo sapiens) (Q03181 whole entry, looked up): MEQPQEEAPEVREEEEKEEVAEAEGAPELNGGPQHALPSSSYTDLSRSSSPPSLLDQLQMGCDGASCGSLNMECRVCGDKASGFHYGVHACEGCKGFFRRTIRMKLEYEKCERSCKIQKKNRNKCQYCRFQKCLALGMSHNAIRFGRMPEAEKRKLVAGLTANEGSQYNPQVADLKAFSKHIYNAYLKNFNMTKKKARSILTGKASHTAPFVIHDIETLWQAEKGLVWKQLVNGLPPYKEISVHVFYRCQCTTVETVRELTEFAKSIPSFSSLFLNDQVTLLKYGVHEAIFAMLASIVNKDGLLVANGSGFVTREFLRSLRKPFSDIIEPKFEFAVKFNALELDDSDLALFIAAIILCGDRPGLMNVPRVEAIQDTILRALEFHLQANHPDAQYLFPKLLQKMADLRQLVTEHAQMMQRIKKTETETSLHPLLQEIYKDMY
Chain of Vitamin D3 receptor (Homo sapiens) (P11473 whole entry, looked up): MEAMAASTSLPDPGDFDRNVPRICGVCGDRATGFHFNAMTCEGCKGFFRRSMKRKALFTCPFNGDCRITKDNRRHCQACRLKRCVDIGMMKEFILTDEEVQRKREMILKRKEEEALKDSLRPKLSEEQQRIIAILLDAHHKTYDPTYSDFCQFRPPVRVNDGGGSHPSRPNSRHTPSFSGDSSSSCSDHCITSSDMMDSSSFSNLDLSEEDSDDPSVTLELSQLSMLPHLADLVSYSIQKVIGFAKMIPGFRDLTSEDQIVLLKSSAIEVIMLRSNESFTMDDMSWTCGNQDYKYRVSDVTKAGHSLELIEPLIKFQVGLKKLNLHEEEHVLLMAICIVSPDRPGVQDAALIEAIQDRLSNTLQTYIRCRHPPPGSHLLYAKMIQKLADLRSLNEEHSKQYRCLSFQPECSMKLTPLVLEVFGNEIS
Chain of Glucocorticoid receptor (Homo sapiens) (P04150 whole entry, looked up): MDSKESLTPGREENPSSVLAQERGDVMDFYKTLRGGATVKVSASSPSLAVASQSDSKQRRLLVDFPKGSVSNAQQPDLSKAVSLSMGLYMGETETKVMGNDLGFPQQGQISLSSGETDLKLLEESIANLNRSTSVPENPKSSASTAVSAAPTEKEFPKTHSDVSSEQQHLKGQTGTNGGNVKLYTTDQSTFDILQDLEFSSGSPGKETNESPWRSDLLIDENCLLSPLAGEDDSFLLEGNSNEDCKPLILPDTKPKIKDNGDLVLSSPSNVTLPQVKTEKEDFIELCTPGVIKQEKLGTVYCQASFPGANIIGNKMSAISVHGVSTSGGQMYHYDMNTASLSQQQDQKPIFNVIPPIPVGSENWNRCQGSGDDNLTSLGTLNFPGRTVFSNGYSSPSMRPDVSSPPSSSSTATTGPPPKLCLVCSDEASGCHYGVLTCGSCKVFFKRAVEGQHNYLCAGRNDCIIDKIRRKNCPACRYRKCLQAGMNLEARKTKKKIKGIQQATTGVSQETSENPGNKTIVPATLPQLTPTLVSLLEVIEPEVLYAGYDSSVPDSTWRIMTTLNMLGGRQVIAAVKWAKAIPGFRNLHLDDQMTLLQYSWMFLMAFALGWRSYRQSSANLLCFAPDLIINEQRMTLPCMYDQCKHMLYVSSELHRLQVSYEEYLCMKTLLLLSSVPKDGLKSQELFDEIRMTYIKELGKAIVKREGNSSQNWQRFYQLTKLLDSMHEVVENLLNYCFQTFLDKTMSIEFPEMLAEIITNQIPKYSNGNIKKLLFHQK

With `CC(=O)/C=C/c1ccccc1`, the molecule was called inactive in assay [1], in assay [2], in assay [3], in assay [4], in assay [5] and in assay [7]. Besides, the molecule was called inactive in assay [8], in [9], in [10], in assay [11], in assay [12] and in assay [13]. The call in assay [15], in assay [19] and in assay [20] was inactive. For the same molecule, the Potency result in assay [6], in assay [14], in assay [16], in assay [17] and in [21] was “inactive” each time. Besides, the max response in assay [18] is 11.6%; in assay [22], -2.3%.
